Holding throughout (conditions): mRNA level, 48 h; actives raise or lower the signal
Read-out in test [1]: ABC Transporter (ABCC3), ABCC3 (gene 8714)
In words: LTEA_HepaRG_ABCC3: Life Technologies and Expression Analysis (LTEA) Assay for ABC Transporter (ABCC3) using HepaRG (AID 2283462). The essentials: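 Transcript level by TaqMan qRT-PCR, normalised to three housekeeping genes, fitted in both directions relative to vehicle. Chemicals tested in duplicate at eight half-log concentrations up to 100 uM for 48 h on HepaRG cells (0.5% DMSO).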

Read-out in test [2]: ABC Transporter (ABCB11), ABCB11 (gene 8647)
In words: LTEA_HepaRG_ABCB11: Life Technologies and Expression Analysis (LTEA) Assay for ABC Transporter (ABCB11) using HepaRG (AID 2283463). The essentials:
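ABCB11 transcript levels quantified by TaqMan qRT-PCR against three housekeeping genes after 48 h chemical exposure of HepaRG cultures. Concentrations up to 100 uM in half-log steps, 0.5% DMSO vehicle; both induction and suppression scored.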

Read-out in test [3]: ABC Transporter (ABCC2), ABCC2 (gene 1244)
In words: LTEA_HepaRG_ABCC2: Life Technologies and Expression Analysis (LTEA) Assay for ABC Transporter (ABCC2) using HepaRG (AID 2283464). The method, boiled down: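 Endpoint is ABCC2 transcript level from qRT-PCR, normalized to three housekeeping genes and fitted bidirectionally relative to DMSO. Human HepaRG cells received test chemical for 48 h at up to 100 uM (8 points, half-log steps, 0.5% DMSO), duplicate wells.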

Read-out in test [4]: Broad substrate specificity ATP-binding cassette transporter ABCG2 (Homo sapiens) (UniProt Q9UNQ0)
In words: LTEA_HepaRG_ABCG2: Life Technologies and Expression Analysis (LTEA) Assay for ABC Transporter (ABCG2) using HepaRG (AID 2283465). The method, boiled down: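 ABCG2 transcript was quantified by TaqMan qRT-PCR against three housekeeping genes in HepaRG cells. Cells were treated in duplicate for 48 h across an 8-point half-log series up to 100 uM, with 0.5% DMSO vehicle. Gain or loss versus DMSO was fit.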

Read-out in test [5]: ATP-citrate lyase (ACLY), ACLY (gene 47)
In words: LTEA_HepaRG_ACLY: Life Technologies and Expression Analysis (LTEA) Assay for ATP-citrate lyase (ACLY) using HepaRG (AID 2283466). The essentials:
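ACLY mRNA quantified by qRT-PCR on Fluidigm arrays against three housekeeping genes, after 48 h chemical treatment of HepaRG cells (top concentration 100 uM, half-log steps, 0.5% DMSO vehicle). Up- or down-regulation fitted relative to DMSO.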

Read-out in test [6]: Peroxisomal acyl-coenzyme A oxidase 1 (ACOX1) gene, ACOX1 (gene 51)
In words: LTEA_HepaRG_ACOX1: Life Technologies and Expression Analysis (LTEA) Assay for Peroxisomal acyl-coenzyme A oxidase 1 (ACOX1) gene using HepaRG (AID 2283467). The essentials: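 ACOX1 transcript levels were quantified by TaqMan qRT-PCR against three housekeeping genes after 48 h chemical exposure of differentiated human HepaRG cells. Exposure used eight half-log steps topping at 100 uM, 0.5% DMSO vehicle, in duplicate. Bidirectional curve fits were made relative to DMSO.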

Read-out in test [7]: Alkaline Phosphatase, Placental (ALPP) gene, ALPP (gene 250)
In words: LTEA_HepaRG_ALPP: Life Technologies and Expression Analysis (LTEA) Assay for Alkaline Phosphatase, Placental (ALPP) gene using HepaRG (AID 2283468).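 As to AC50: differentiated human HepaRG liver cells in serum-free induction medium.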 The essentials:
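ALPP transcript level, measured by qRT-PCR and normalized to three housekeeping genes (ACTB, GAPDH, POLR2A), after 48 h dosing of differentiated HepaRG in serum-free induction medium. Top concentration 100 uM with half-log dilutions (8 points, 0.5% DMSO, duplicates); bidirectional fitting relative to DMSO.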

Read-out in test [8]: adenosine kinase (ADK) gene, ADK (gene 132)
In words: LTEA_HepaRG_ADK: Life Technologies and Expression Analysis (LTEA) Assay for adenosine kinase (ADK) gene using HepaRG (AID 2283471). The essentials: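 Read-out is ADK transcript level measured by qRT-PCR and normalised to three housekeeping genes. Cells are human HepaRG, dosed for 48 h at up to 100 uM in 0.5% DMSO. Gain or loss of signal is fitted against DMSO controls.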

Read-out in test [9]: Alpha-fetoprotein (AFP) gene, AFP (gene 174)
In words: LTEA_HepaRG_AFP: Life Technologies and Expression Analysis (LTEA) Assay for Alpha-fetoprotein (AFP) gene using HepaRG (AID 2283472). The method, boiled down:
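Chemicals were tested on differentiated HepaRG cells for 48 hours at eight concentrations up to 100 uM, with 0.5% DMSO as vehicle. AFP expression was then quantified by qRT-PCR and analyzed for gain or loss relative to DMSO.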

Read-out in test [10]: Apolipoprotein A-V (APOA5) gene, APOA5 (gene 116519)
In words: LTEA_HepaRG_APOA5: Life Technologies and Expression Analysis (LTEA) Assay for Apolipoprotein A-V (APOA5) gene using HepaRG (AID 2283474). The essentials: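 APOA5 transcript levels were quantified by qRT-PCR, normalized to three housekeeping genes, after 48 h chemical treatment of HepaRG cells (8 points, 100 uM maximum, half-log steps, 0.5% DMSO). Curves fitted in both directions against vehicle.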

Read-out in test [11]: Apoptosis regulator Bcl-2 (Homo sapiens) (UniProt P10415)
In words: LTEA_HepaRG_BCL2: Life Technologies and Expression Analysis (LTEA) Assay for Bcl-2 gene using HepaRG (AID 2283475). The essentials:
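Plated human HepaRG cells are exposed to test chemicals for 48 h across eight concentrations from 100 uM downward in half-log steps (0.5% DMSO). BCL2 expression is then measured by qRT-PCR with housekeeping normalisation and fitted bidirectionally against vehicle.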

Read-out in another test: Caspase-3 (Homo sapiens) (UniProt P42574)
In words: LTEA_HepaRG_CASP3: Life Technologies and Expression Analysis (LTEA) Assay for cysteine-aspartic acid protease (CASP3) using HepaRG (AID 2283477). The essentials:
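Expression of CASP3 was quantified by TaqMan qRT-PCR against three housekeeping genes (ACTB, GAPDH, POLR2A), bidirectionally versus 0.5% DMSO. HepaRG cultures received compounds in duplicate, top 100 uM with half-log steps, for 48 h in serum-free induction medium.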

Read-out in test [12]: Cytochrome P450 (CYP24A1), CYP24A1 (gene 1591)
In words: LTEA_HepaRG_CYP24A1: Life Technologies and Expression Analysis (LTEA) Assay for Cytochrome P450 (CYP24A1) using HepaRG (AID 2283478). The essentials: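 mRNA of CYP24A1 quantified by TaqMan qRT-PCR (ACTB/GAPDH/POLR2A normalization) after 48 h chemical exposure of HepaRG cells, top concentration 100 uM, half-log steps, 0.5% DMSO vehicle, duplicates. Curves fitted bidirectionally against DMSO baseline.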

Read-out in test [13]: Cytochrome P450 (CYP1A2), CYP1A2 (gene 1544)
In words: LTEA_HepaRG_CYP1A2: Life Technologies and Expression Analysis (LTEA) Assay for Cytochrome P450 (CYP1A2) using HepaRG (AID 2283479). The method, boiled down:
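CYP1A2 transcript measured by TaqMan qRT-PCR against three housekeeping genes after 48-hour chemical exposure of HepaRG cells. Eight-point half-log series topping at 100 uM in 0.5% DMSO, duplicates; gain or loss fitted relative to vehicle.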

Read-out in test [14]: cysteine-aspartic acid protease (CASP8), CASP8 (gene 841)
In words: LTEA_HepaRG_CASP8: Life Technologies and Expression Analysis (LTEA) Assay for cysteine-aspartic acid protease (CASP8) using HepaRG (AID 2283480). The method, boiled down:
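CASP8 transcript measured by TaqMan qRT-PCR with ACTB/GAPDH/POLR2A normalization, after 48 h chemical exposure of HepaRG cells in serum-free induction medium. Eight concentrations, top 100 uM, half-log steps, 0.5% DMSO vehicle; fits in both directions versus DMSO.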

Read-out in test [15]: Cytochrome P450 (CYP2B6), CYP2B6 (gene 1555)
In words: LTEA_HepaRG_CYP2B6: Life Technologies and Expression Analysis (LTEA) Assay for Cytochrome P450 (CYP2B6) using HepaRG (AID 2283481). The method, boiled down:
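CYP2B6 transcript level quantified by qRT-PCR against three housekeeping genes, fitted bidirectionally relative to DMSO. HepaRG cultures received chemicals for 48 h, 8-point half-log series from 100 uM in 0.5% DMSO, duplicate wells, serum-free induction medium.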

Read-out in test [16]: Bcl-2 (BAX) gene, BAX (gene 581)
In words: LTEA_HepaRG_BAX: Life Technologies and Expression Analysis (LTEA) Assay for Bcl-2 (BAX) gene using HepaRG (AID 2283470). The method, boiled down: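 Cells were thawed, plated for 48 h, moved to serum-free induction medium and dosed for 48 h (highest concentration 100 uM, half-log steps, 0.5% DMSO). Total RNA was then analysed for BAX expression by qRT-PCR.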

Read-out in the next test: BCL2L11 (gene 10018)
In words: LTEA_HepaRG_BCL2L11: Life Technologies and Expression Analysis (LTEA) Assay for Bcl-2 (BCL2L11) gene using HepaRG (AID 2283473). The essentials:
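BCL2L11 transcript levels are measured by Fluidigm qRT-PCR, normalized to three housekeeping genes. HepaRG cultures were plated 48 h, then treated 48 h with test chemical (top 100 uM, half-log, 0.5% DMSO vehicle); curves were fitted bidirectionally against DMSO.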

Read-out in test [17]: Bcl-2 (BID) gene, BID (gene 637)
In words: LTEA_HepaRG_BID: Life Technologies and Expression Analysis (LTEA) Assay for Bcl-2 (BID) gene using HepaRG (AID 2283476). The essentials: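 Cells are plated, cultured 48 h, switched to serum-free induction medium, then dosed 48 h (100 uM top, half-log steps, 0.5% DMSO). RNA is isolated and BID expression read by qRT-PCR.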

The text below walks through data of PubChem BioAssay (EPA / NIEHS).

The source made the active and inactive calls. The calls were made as follows: active = hit-call score of the fitted dose curve at least 0.9, where 1 is the maximum; inactive = score below 0.9.

For orientation: AC50 means the midpoint of the concentration-response curve, whichever way the signal moves.

Broad substrate specificity ATP-binding cassette transporter ABCG2 (Homo sapiens), sequence (Q9UNQ0 whole entry, looked up): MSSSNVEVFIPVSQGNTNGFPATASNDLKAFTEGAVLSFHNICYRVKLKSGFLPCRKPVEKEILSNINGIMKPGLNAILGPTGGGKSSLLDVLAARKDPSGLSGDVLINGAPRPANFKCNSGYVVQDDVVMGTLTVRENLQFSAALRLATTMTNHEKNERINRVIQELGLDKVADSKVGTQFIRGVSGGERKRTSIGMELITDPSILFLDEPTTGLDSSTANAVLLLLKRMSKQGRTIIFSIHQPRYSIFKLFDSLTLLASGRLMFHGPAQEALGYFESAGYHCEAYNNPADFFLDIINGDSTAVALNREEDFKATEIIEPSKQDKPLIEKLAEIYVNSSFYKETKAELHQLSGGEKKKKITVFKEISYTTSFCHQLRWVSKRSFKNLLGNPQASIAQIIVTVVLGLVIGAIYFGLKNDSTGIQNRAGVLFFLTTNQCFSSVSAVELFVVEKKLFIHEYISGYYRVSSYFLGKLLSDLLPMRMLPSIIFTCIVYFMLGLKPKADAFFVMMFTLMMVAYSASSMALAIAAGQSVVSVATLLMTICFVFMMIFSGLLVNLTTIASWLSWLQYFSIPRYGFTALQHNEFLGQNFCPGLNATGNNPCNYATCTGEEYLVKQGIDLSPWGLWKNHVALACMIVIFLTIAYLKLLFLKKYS
Caspase-3 (Homo sapiens), sequence (P42574 whole entry, looked up): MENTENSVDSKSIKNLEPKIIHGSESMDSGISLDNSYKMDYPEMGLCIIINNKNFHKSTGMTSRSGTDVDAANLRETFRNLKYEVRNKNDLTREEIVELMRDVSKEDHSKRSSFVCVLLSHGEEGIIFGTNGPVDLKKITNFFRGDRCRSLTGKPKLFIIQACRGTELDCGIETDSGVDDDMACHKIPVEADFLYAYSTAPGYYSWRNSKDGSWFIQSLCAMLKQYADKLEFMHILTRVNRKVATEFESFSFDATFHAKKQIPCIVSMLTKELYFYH
Apoptosis regulator Bcl-2 (Homo sapiens), sequence (P10415 whole entry, looked up): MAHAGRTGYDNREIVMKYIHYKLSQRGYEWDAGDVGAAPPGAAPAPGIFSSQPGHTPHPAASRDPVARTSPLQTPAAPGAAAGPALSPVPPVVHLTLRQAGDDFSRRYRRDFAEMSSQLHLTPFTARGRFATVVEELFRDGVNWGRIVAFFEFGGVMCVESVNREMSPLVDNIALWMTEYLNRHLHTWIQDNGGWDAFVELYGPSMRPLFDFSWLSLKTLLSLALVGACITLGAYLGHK

On to `COP(=O)(OC)OC(Br)C(Cl)(Cl)Br` (configuration not stated), for which the call in test [1], in test [2], in test [3], in [4], in test [5] and in [6] was inactive. Moreover, the compound was called inactive (in [7]; in test [8]; in test [9]; in test [10]; in test [11]; in the test with Caspase-3 (Homo sapiens)). For the same compound, the compound was classed as inactive in test [12] and in test [14]. Besides, the AC50 was 26.3 µM (active) in test [13] and 2.45 µM (active) in [15].

Regarding `N#CSCSC#N`, the compound was called inactive in [1], in test [3], in test [4], in [5], in test [6] and in test [8]. Besides, the compound was classed as inactive (in test [10]; in [11]; in the test with Caspase-3 (Homo sapiens); in [12]; in [13]). In addition, the concentration at half-maximal activity (AC50) in [2] was 50 µM (active); in test [7] it was 12.5 µM (active); in test [16], 50 µM (active); in [9], 80.2 µM (active); in the test with BCL2L11 (gene 10018), 78.8 µM (active); in test [15] it was 92.3 µM (active).

Consider `C[Si](Cn1cncn1)(c1ccc(F)cc1)c1ccc(F)cc1`, for which the result (in [1]; in test [5]; in [8]; with BCL2L11 (gene 10018); in the test with Caspase-3 (Homo sapiens); in [12]) was inactive. In addition, the AC50 in test [2] is 34.5 µM (active); in [3], 50 µM (active); in test [4], 16.3 µM (active); in test [6] it was 40.9 µM (active); in test [7], 50 µM (active); in test [16], 78.9 µM (active). Further, the AC50 in test [9] was 25.4 µM (active); in test [10], 15.8 µM (active); in test [11], 35 µM (active); in test [17], 50 µM (active); in [13], 85.6 µM (active); in test [15] it was 68.8 µM (active).

Take `CCOP(=O)(OCC)Oc1cc(C)nc(C(C)C)n1`: the outcome in [1], in test [2], in test [3], in [4], in test [5] and in test [6] was inactive. Further, the compound was called inactive (in test [7]; in test [16]; in test [8]; in [9]; with BCL2L11 (gene 10018); in [10]). Also, the compound was called inactive (in [11]; with Caspase-3 (Homo sapiens); in test [12]; in test [13]; in [15]).

In the case of `CCCSP(=O)(OCC)SCCC`, the outcome in [1], in test [2], in test [4], in test [5], in [6] and in test [7] was inactive. Further, the call (in test [16]; in test [8]; in test [9]; with BCL2L11 (gene 10018); in [11]; with Caspase-3 (Homo sapiens)) was inactive. For the same compound, the call in test [12] and in test [13] was inactive. Further, the AC50 in test [3] was 20.3 µM (active); in [10] it was 12.9 µM (active); in test [15], 2.48 µM (active).

As for `C#CCC1=C(C)C(OC(=O)C2C(C=C(C)C)C2(C)C)CC1=O` (configuration not stated), the outcome in test [1], in [2], in [5], in test [6], in test [7] and in [16] was inactive. Further, the call (in test [8]; in the test with BCL2L11 (gene 10018); in test [10]; in test [11]; with Caspase-3 (Homo sapiens); in test [12]) was inactive. Besides, the call in test [13] was inactive. Besides, the AC50 was 19.6 µM (active) in test [3], 9.87 µM (active) in test [4], 81.1 µM (active) in test [9] and 12.1 µM (active) in test [15].
